# Measured values as given in the supplement of paper PMC3545927.
# Some of the results follow. How many sequences the whole screen found active is unknown.
# Molecular target: furin, P09958
# Assay: furin cleavage Z-score vs untreated control; higher = more cleavage, active = 3.5 or more, inactive = 1 or less, 8 variable residues between constant flanks
# How it was run: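 Peptides 8 residues long, fused to a cDNA oligonucleotide, were fixed to magnetic beads by the N-terminus and exposed to purified furin. The 0.01 ml reactions contained 50 mM HEPES pH 7.5 with CaCl2 and NaCl at 1:10 enzyme:substrate and ran 7.5, 15 or 30 min. For the cleavage Z-score, log counts of sequenced released DNA were compared with furin-free reactions, lowess-adjusted and scaled by median absolute deviation.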
# Sequence of furin, P09958 (P09958 whole entry): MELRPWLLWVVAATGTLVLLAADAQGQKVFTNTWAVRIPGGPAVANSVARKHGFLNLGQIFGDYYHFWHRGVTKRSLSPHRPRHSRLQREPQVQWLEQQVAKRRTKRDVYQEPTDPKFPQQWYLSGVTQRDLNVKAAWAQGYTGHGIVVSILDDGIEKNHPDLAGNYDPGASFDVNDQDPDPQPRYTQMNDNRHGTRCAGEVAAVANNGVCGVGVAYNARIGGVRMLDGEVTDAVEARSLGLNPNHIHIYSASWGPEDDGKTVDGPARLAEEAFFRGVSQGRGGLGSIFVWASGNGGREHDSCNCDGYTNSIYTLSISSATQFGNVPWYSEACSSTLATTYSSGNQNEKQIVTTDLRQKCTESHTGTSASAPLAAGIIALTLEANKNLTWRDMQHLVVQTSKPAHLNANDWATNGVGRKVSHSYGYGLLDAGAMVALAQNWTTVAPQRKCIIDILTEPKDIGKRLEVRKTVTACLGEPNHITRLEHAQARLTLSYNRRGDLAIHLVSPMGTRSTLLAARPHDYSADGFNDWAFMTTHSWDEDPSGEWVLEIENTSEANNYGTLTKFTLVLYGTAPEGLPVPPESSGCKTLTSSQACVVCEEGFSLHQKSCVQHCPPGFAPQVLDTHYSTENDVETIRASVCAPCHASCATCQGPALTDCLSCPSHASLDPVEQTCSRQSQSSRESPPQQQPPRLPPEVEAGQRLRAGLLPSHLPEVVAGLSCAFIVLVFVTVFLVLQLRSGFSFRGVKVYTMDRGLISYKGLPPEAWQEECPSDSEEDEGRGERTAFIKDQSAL
Sequence,furin cleavage Z-score (7.5 min),furin cleavage Z-score (15 min),furin cleavage Z-score (30 min)
CAGVLTTSCGAGNASASA [HC1512],-0.572 (inactive),0.491 (inactive),-0.869 (inactive)
CAATQLRRHIAGNASASA [HC288],-0.217 (inactive),0.529 (inactive),1.16
CAYASRGIRPAGNASASA [FS-1618],-0.625 (inactive),-0.502 (inactive),-1.11 (inactive)
CAGGQRKKRAAGNASASA [FS-1125],8.55 (active),7.61 (active),6.45 (active)
CAAGARLVVLAGNASASA [HC830],1.19,0.934 (inactive),0.0298 (inactive)
CAAGARKKRAAGNASASA [FS-970],6.63 (active),6.95 (active),6.49 (active)
CAAQQRKKRAAGNASASA [FS-1306],6.17 (active),6.15 (active),6.14 (active)
CASHQKKKRAAGNASASA [FS-1486],4.35 (active),2.8,4.35 (active)
CAAGAGAGAGAGNASASA [NE3],-0.934 (inactive),-0.656 (inactive),-0.752 (inactive)
CAGGQIVGGVAGNASASA [HC174],-1.23 (inactive),-1.41 (inactive),-1.78 (inactive)
CALREVPCHRAGNASASA [HC2425],-0.109 (inactive),-0.538 (inactive),-0.256 (inactive)
CAEVPCHEPSAGNASASA [HC2372],-0.836 (inactive),1.11,-0.669 (inactive)
CAGAPPCVIGAGNASASA [HC443],1.73,-1.15 (inactive),-0.113 (inactive)
CALAGTHGLVAGNASASA [HC540],0.465 (inactive),1.56,0.729 (inactive)
CATDRSGAPTAGNASASA [HC420],-0.957 (inactive),-0.534 (inactive),0.262 (inactive)
CANVSVAHDGAGNASASA [HC1555],0.322 (inactive),-0.558 (inactive),0.0108 (inactive)
CAALENLVILAGNASASA [HC534],-0.644 (inactive),-1.06 (inactive),-0.181 (inactive)
CARSLRSEFKAGNASASA [FS-3209],-0.188 (inactive),-0.988 (inactive),0.991 (inactive)
CARIKRAEGWAGNASASA [FS-2149],6.5 (active),7.28 (active),7.15 (active)
CARIKRAGGFAGNASASA [FS-2261],6.34 (active),8.63 (active),7.18 (active)
CAREKRGNGWAGNASASA [FS-2254],-0.781 (inactive),0.97 (inactive),2.15
CARFWRSTGFAGNASASA [FS-2669],0.601 (inactive),1.09,0.345 (inactive)
CARGARVVFKAGNASASA [FS-2930],-2.06 (inactive),-1.04 (inactive),-0.554 (inactive)
CARAKKIFGWAGNASASA [FS-1680],1.69,0.732 (inactive),0.406 (inactive)
CARIKRMVFKAGNASASA [FS-1722],5.13 (active),5.7 (active),8.11 (active)
CARIKKSKMIAGNASASA [FS-2260],-0.171 (inactive),1.16,-0.504 (inactive)
CADNMEECSQAGNASASA [HC1821],-1.18 (inactive),-0.208 (inactive),-1.08 (inactive)
